Results as given in PubChem BioAssay (NCI).
This is part of a sample that, as a whole, favours compounds with a hit. Of some 83,000 tested, about 20% had one in any assay.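 Interpretation: 100, growth as untreated; towards 0, rising growth inhibition; 0, no net growth; 0 to -100, cell death. Compounds scoring below 10 were considered active.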 Values without a mark were called inactive. Calls of active or inactive are those of the source.

system: OVCAR-4 ovarian; test: NCI-60 one-dose screen, 48 h (100 = growth as untreated, 0 = no growth, -100 = all killed); details: 10 µM unless noted
Procedure: Growth inhibition of the OVCAR-4 human tumor cell line is measured as a screen for anti-cancer activity. Cells are grown in 96 well plates and exposed to the test compound for 48 hours. Compounds are tested at a single concentration, which is 10^-5 M for most compounds. The reported endpoint is percent growth (GI% or GIPRCNT), where numbers from 0 - 100% represent growth inhibition, and numbers from -100% - 0 represent cell death. For example, a value of 40 represents 60% growth inhibition. A value of 0 means no net growth occurred over the course of the experiment. A value of -40 indicates 40% of cells at the beginning of the experiment died by the end of the experiment. A value of -100 means all cells are dead at the end of the experiment.
NCI-60 Human Tumor Cell Lines Screen was performed using the standard one-dose NCI protocol, which is described in more detail at https://dtp.cancer.gov/discovery_development/nci-60/default.htm.
Compounds with GIPRCNT values below 10 were considered active. Activity score was based on GIPRCNT using the following formula: […]
Score is 0 for GIPRCNT values of 100 or above, 50 for GIPRCNT values of 0, and 100 for GIPRCNT values of -100.

| Structure (SMILES) | growth |
| --- | --- |
| Cc1ccc(-c2cc3nc(C(Cl)Cl)nc(-c4ccccc4)n3n2)cc1 | 103% |
| CCOC(=O)/C(F)=C/C1CC1C1CCCCC1 (stereo not given) | 107% |
| O=C1Nc2cc(OC(F)(F)F)ccc2Oc2ccc(-c3ccnc(N4CCNCC4)c3)cc21 | 48% |
| O=C(NCCCNc1cc(-c2cn(-c3ccccc3)nc2-c2cccc(O)c2)ccn1)Nc1cc(C(F)(F)F)cc(C(F)(F)F)c1 | 66.9% |
| CC[C@@](C)(NC(=O)C(C)(C)NC(=O)[C@@H](NC(=O)[C@@H]1CCCN1C(=O)C(C)(C)NC(=O)[C@H](CC(C)C)NC(=O)CNC(=O)C(C)(C)NC(=O)[C@@H](NC(=O)C(C)(C)NC(=O)[C@H](CCC(N)=O)NC(=O)[C@H](C)NC(=O)C(C)(C)NC(=O)[C@H](C)NC(=O)C(C)(C)NC(=O)[C@H](C)NC(=O)C(C)(C)NC(C)=O)C(C)C)C(C)C)C(=O)N[C@@H](CCC(N)=O)C(=O)N[C@@H](CCC(N)=O)C(=O)N[C@H](CO)CC1CCCCC1 | 58% [5 µM] |
| O=C(COc1ccc(/C=C2\SC(=O)NC2=O)cc1)Nc1ccc(C(=O)/C=C/c2cc3ccccc3nc2Cl)cc1 | 42.2% |
| COC(=O)[C@@]1(C)CC[C@]2(C)CC[C@]3(C)C(=CC(=O)[C@@H]4[C@@]5(C)Cc6c(n(CC#CCN7CCN(C)CC7)c7ccccc67)C(C)(C)[C@@H]5CC[C@]43C)[C@@H]2C1 | 89.7% |
| O=C1CC2(CCOCC2)Oc2ncccc21 | 102% |
| COc1ccc(Cn2cc3c(c2-c2cc(OC)c(OC)c(OC)c2)CCCc2cnoc2-3)cc1N | 80.9% |
| O=C1c2c(c3c4ccc(Br)cc4oc3c3[nH]c4ccccc4c23)C(=O)N1CCO | 89.7% |
| Nc1ccc(-c2nnc(SCc3ccc(O)c4ncccc34)o2)cc1 | -1.57% (active) |
| COC(=O)c1nc(-c2ccc(C)cc2)oc1S(=O)(=O)N1CCN(c2oc(-c3ccccc3)nc2C#N)CC1 | 106% |
| COc1cc(C2CC(c3ccc(Nc4nc(NCCO)nc(Nc5ccc(Cl)cc5)n4)cc3)=Nc3c(N)nc(N)nc3N2)cc(OC)c1OC (stereo not given) | 65.2% |
| O=C(Nc1cccc(Cl)c1)Nc1nc2ccc(-c3cccc4ccccc34)cc2s1 | 20.4% |
| COc1cc(/C=N/n2cnc3oc(-c4ccccc4)cc3c2=N)cc(CN2CCN(C)CC2)c1O | 97.7% |
| CCNC(=O)Oc1ccc(/C(=C(/C)c2ccccc2)c2ccc(OCCN3CCCC3)cc2)cc1 | 81.7% |
| COc1ccc2c(c1)c(-c1nn3c(=O)cc(-c4ccccc4)nc3s1)cn2C | 67.4% |
| C#CCOc1ccc(C(Nc2cc(Cl)ccc2Cl)c2nnnn2C2CCCCC2)cc1 (stereo not given) | 93.3% |
| COCCC[C@H]1O[C@@](O)([C@H](C)[C@@H]2CC(OC)C(O)/C=C(C)/C=C(C)/C=C(\C)C(OC3O[C@@H](C)[C@H](O)C(O)[C@@H]3O)C(C)/C=C(C)/C=C(OC)/C=C(\C)C(=O)O2)C(OC)C(O)[C@]1(C)O[C@H]1C[C@@H](O)[C@H](O[C@H]2C[C@](C)(O)[C@H](O)C(C)O2)C(C)O1 (stereo not given in full) | 19.7% |
| COc1cc2c3c(n(CCCN4CCCCC4)c(=O)c2cc1OC)-c1cc2c(cc1C3=O)OCO2 | -74.1% (active) |

| Structure (SMILES) | growth |
| --- | --- |
| CCN1C(=O)N(CC)C2SC(N/N=C/c3ccccc3)=NC21 (stereo not given) | 71.6% |
| Oc1ccccc1-c1nnc(SCc2ccc(O)c3ncccc23)n1-c1ccccc1 | 16.3% |
| COc1ccc(S(=O)(=O)n2cc(C=O)c3ccccc32)c(OC)c1 | 80.9% |
| CCOC(=O)c1c(Nc2ccccc2)nn2c(-c3ccc(OC)c(OC)c3)ccnc12 | 72.4% |
| O=C(NCCCNc1cc(-c2cn(-c3ccccc3)nc2-c2cccc(O)c2)ccn1)Nc1ccc(F)cc1 | 30.9% |
| COc1ccc([C@H]2[C@H](O)C(=O)N2c2cc(OC)c(OC)c(OC)c2)cc1O | 70.3% |
| COc1cc2cc(Oc3ccc(NC(=O)Nc4cc(C(F)(F)F)cc(C(F)(F)F)c4)cc3)c(C)nc2cc1OCCN(C)C | 104% |
| COCCOc1ccc(-c2csc(NC(=O)CN3CCN(CCO)CC3)n2)cc1NS(=O)(=O)c1cccc2c(N(C)C)cccc12 | 96% |
| Cc1cc(O)c(=O)cc2c1C[C@H]1CC(C)(C)/C=C/C[C@]3(C)Oc4cc(=O)c(O)cc(C)c4C[C@H]3C[C@H](O)[C@@]1(C)O2 | 9.74% (active) |
| CCOC(=O)Nc1cccc(-n2cnc3cc(-c4ccc(O)cc4)ccc32)c1 | 56% |
| COc1cc(/C=N/n2cnc3oc(-c4ccccc4)cc3c2=N)cc(CN2CCOCC2)c1O | 72.6% |
| CN1CCN(Cc2ccc(NC(=O)c3cncc(C#Cc4[nH]nc5ncncc45)c3)cc2C(F)(F)F)CC1 | 88.5% |
| O=C(COc1ccc(C2SCC(=O)N2c2ccccc2)cc1)c1ccccc1 (stereo not given) | 107% |
| COc1cc(O)c2c(c1)[C@H]1O[C@@H]1C[C@H](O)[C@H](O)C(=O)/C=C\C[C@H](C)OC2=O | 27% |
| CN1C(=O)N(C)C2Nn3c(s/c(=C\c4ccccn4)c3=O)=NC21 (stereo not given) | 104% |
| O=C1Nc2ccc(Br)cc2/C1=N\c1nnc(-c2ccc(Cl)cc2)o1 | 86.4% |
| Oc1ccc(CSc2nnc(-c3cnccn3)n2-c2ccccc2)c2cccnc12 | 16.5% |
| COc1ccc(-c2ccnc3c(C#N)c(Nc4ccccc4)nn23)cc1OC | 103% |
| Cc1cn(-c2cc(NC(=O)c3cncc(C#Cc4cnc5ccc(O[C@H]6CCOC6)nn45)c3)cc(C(F)(F)F)c2)cn1 | 90.1% |
| CCOC(=O)c1nn(-c2ccc(C)cc2)c(=O)c2c(N)c(C#N)c(-c3ccc(OC)cc3)cc12 | 101% |
